Data taken from PubChem BioAssay.
Unmarked numbers belong to inactive results. Entries that show only a call come without a potency. For some assays here: Potency and affinity values are given separately. The source made the active and inactive calls. Unless noted, how the calls were made is not given here.

Tests used:
[1] = antimalarial activity against Dd2 strain (AID 2302;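 active means growth inhibition above 50% at the single 2 µM test dose, taken to imply half-maximal potency below 2 µM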); conditions: P. falciparum Dd2 in RBCs, LDH growth readout, 72 h; at 2 µM; hits give high values
[2] = human hepatoma cell viability loss – ATP luminescence, cytotoxicity control for P. falciparum antimalarial project, primary screen (AID 2303;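 active means inhibition above 50%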); conditions: HepG2 viability, 24-48 h, at 10 µM, hits give high values
[3] = target: L-lactate dehydrogenase (Plasmodium falciparum (isolate CDC / Honduras)) (UniProt Q27743); experiment: PfLDH activity inhibition – cell lysate, 3D7 strain, counter-screen for P. falciparum growth inhibition project (AID 2304); conditions: P. falciparum 3D7 crude extract, LDH APAD/NBT absorbance; at 2 µM; hits give high values
Sequence of L-lactate dehydrogenase (Plasmodium falciparum (isolate CDC / Honduras)) (Q27743 whole entry, looked up): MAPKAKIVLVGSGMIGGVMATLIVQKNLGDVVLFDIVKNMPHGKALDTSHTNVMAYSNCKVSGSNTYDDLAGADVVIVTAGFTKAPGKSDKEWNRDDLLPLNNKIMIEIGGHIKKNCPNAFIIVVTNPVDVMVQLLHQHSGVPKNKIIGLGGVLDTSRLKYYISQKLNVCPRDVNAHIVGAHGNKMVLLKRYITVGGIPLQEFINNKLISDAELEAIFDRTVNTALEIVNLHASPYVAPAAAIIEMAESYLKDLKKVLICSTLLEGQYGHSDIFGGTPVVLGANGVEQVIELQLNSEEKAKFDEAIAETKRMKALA

[4] = inhibition of 3D7 malaria parasite growth – strain 3D7 (AID 2306); conditions: P. falciparum 3D7 erythrocytic growth, LDH absorbance, 72 h; at 2 µM; hits give high values
[5] = target: Calcium-dependent protein kinase 1 (Plasmodium falciparum (isolate 3D7)) (UniProt P62344); experiment: PfCDPK1 kinase inhibitors, biochemical, TCAMS library (AID 1159585; cut-off not given, nearly all actives have IC50 up to about 0.98 µM;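 further: inhibitors leave more ATP so luminescence rises with inhibition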); conditions: recombinant PfCDPK1, Kinase-Glo ATP depletion luminescence
Sequence of Calcium-dependent protein kinase 1 (Plasmodium falciparum (isolate 3D7)) (P62344 whole entry, looked up): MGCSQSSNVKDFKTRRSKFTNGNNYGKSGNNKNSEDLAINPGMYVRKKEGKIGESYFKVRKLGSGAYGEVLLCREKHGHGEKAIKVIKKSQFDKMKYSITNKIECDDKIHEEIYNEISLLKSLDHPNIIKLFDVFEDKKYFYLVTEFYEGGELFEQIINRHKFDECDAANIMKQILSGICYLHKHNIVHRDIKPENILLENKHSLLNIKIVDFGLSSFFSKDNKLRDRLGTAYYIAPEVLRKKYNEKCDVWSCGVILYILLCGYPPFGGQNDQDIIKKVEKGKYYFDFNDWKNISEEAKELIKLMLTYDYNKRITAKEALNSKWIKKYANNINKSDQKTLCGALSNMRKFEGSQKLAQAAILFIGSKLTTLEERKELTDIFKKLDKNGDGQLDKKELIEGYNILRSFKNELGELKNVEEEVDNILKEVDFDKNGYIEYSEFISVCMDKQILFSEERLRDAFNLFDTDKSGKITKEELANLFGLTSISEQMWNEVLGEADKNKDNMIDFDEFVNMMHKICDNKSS

[6] = target: Plasmodium falciparum protein kinase 6 (PK6, PF3D7_1337100) (UniProt Q8IDW1); experiment: PfPK6 kinase inhibitors, biochemical, TCAMS library (AID 1159586); conditions: recombinant PfPK6, Kinase-Glo ATP depletion luminescence
Sequence of Plasmodium falciparum protein kinase 6 (PK6, PF3D7_1337100) (Q8IDW1 1-305): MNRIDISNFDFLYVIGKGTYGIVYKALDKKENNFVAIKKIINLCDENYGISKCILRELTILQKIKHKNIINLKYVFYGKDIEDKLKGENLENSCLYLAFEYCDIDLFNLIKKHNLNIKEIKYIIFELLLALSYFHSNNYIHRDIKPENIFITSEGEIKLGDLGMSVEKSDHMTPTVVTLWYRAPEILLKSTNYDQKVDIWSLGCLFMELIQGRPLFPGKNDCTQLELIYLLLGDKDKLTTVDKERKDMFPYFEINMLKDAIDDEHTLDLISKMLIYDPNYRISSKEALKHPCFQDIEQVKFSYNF

[7] = target: Protein kinase 7 (PK7), Plasmodium falciparum 3D7 (PF3D7_0213400) (UniProt Q7YTF7); experiment: inhibition of Plasmodium PK7 catalytic activity – biochemical, TCAMS antimalarial set, Kinase-Glo luminescence (AID 1159587); conditions: recombinant PfPK7, Kinase-Glo ATP depletion luminescence
Sequence of Protein kinase 7 (PK7), Plasmodium falciparum 3D7 (PF3D7_0213400) (Q7YTF7 1-343): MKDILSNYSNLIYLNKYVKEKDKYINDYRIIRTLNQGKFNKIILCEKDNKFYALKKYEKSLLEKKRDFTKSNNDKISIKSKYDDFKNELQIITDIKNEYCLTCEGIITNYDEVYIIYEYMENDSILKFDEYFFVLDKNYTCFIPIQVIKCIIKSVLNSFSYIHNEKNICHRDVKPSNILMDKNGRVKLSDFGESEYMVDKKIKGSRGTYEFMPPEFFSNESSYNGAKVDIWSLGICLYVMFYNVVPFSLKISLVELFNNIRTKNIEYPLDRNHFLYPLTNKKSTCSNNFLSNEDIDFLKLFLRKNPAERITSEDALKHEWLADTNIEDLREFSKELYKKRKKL

[8] = target: Calcium-dependent protein kinase 4 (Plasmodium falciparum (isolate 3D7)) (UniProt Q8IBS5); experiment: PfCDPK4 kinase inhibitors, biochemical, TCAMS library (AID 1159588; cut-off not given, nearly all actives have IC50 up to about 0.91 µM); conditions: recombinant PfCDPK4, Kinase-Glo ATP depletion luminescence
Sequence of Calcium-dependent protein kinase 4 (Plasmodium falciparum (isolate 3D7)) (Q8IBS5 whole entry, looked up): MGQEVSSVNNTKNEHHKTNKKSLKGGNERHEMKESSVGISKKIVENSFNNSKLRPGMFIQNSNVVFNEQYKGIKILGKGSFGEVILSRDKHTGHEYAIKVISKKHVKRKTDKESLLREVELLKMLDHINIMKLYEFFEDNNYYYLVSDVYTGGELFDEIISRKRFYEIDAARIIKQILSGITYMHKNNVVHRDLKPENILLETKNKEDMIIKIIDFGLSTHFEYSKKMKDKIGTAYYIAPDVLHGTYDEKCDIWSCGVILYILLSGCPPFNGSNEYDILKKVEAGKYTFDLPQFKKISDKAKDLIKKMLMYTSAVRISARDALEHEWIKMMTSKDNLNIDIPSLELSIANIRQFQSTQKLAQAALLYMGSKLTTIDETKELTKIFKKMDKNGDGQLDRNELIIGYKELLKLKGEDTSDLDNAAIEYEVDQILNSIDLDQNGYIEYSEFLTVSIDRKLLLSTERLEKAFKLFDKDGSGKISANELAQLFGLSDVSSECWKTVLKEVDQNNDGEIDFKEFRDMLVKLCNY

Row | Structure (SMILES) | growth inhibition [1] | inhibition [2] | inhibition [3] [%] | growth inhibition [4] | outcome [5] | outcome [6] | outcome [7] | outcome [8]
1 | O=C(NCc1cccc(C(F)(F)F)c1)C(c1cc2ccccc2o1)N1CCN(C(c2ccccc2)c2ccccc2)CC1 (stereo not given) | 80% (active) | -4% | 0 | 91% (active) | inactive | inactive | inactive | inactive
2 | Cc1cccc(Nc2nc(N)c3ccccc3n2)c1 | 49% | 1% | 3 | 99% (active) | inactive | inactive | inactive | inactive
3 | CC(C)c1ccc(NC(=O)N[C@H]2CCN(CCCCCNC(=O)/C=C/c3ccc(Cl)c(Cl)c3)C2)cc1 | 14% | 56% (active) | 7 | 100% (active) | inactive | inactive | inactive | inactive
4 | O=C(NCC(NCCCNc1cc(=O)c2ccccc2[nH]1)c1cc(Br)cc(Br)c1)C1=CCCC1 (stereo not given) | 48% | -4% | 7 | 96% (active) | inactive | inactive | inactive | inactive
5 | Cc1ccc(NC(=O)c2ccc(N3CCC(c4ccccc4C)CC3)nc2)cc1 | 72% (active) | 49% | 3 | 83% (active) | inactive | inactive | inactive | inactive
6 | NC1CCN(CCc2ccc(NS(=O)(=O)c3cccc4ccccc34)cc2)CC1 | 4% | 21% | 4 | 94% (active) | inactive | inactive | inactive | inactive
7 | CCOC(=O)CC[C@@H](NC(=O)c1ccc(NCc2ccc3ccc4nc(C)[nH]c(=O)c4c3c2)cc1F)C(=O)N[C@@H](Cc1c[nH]c2ccccc12)C(=O)OCC | 77% (active) | 45% | 0 | 98% (active) | inactive | inactive | inactive | inactive
8 | Nc1ccc2[nH]cc(C3CCN(CC4CCC(NC(=O)/C=C/c5ccccc5Cl)CC4)CC3)c2n1 (stereo not given) | 45% | 7% | -3 | 100% (active) | inactive | inactive | inactive | inactive
9 | CCn1nc(C(=O)NC2CCOc3ccccc32)c2ccccc2c1=O (stereo not given) | 59% (active) | 13% | 0 | 86% (active) | inactive | inactive | inactive | inactive
10 | CCNc1cc(C)nc(Nc2ccc(NC(=O)c3ccccc3Cl)cc2)n1 | 52% (active) | 48% | -2 | 100% (active) | inactive | inactive | inactive | inactive
11 | CCNc1cc(C)nc(Nc2ccc(NC(=O)Cc3ccc(OC)cc3)cc2)n1 | 47% | 30% | -1 | 101% (active) | inactive | inactive | inactive | inactive
12 | COc1ccc2nc(C)cc(NN=Cc3ccncc3)c2c1 | 68% (active) | 6% | 1 | 102% (active) | inactive | inactive | inactive | inactive
13 | CSc1ccc(CN2CCC(NC(=O)c3ccc(-c4cccc(C(F)(F)F)c4)s3)CC2)cc1 | 9% | 68% (active) | -2 | 90% (active) | inactive | inactive | inactive | inactive
14 | CCCC(=O)c1cnc2c(Oc3cc(Cl)ncn3)cccc2c1Nc1ccccc1C | 85% (active) | 6% | 6 | 99% (active) | inactive | inactive | inactive | inactive
15 | C=Cc1ccc(-c2c(C)[nH]c(C)c(Br)c2=O)cc1 | 96% (active) | -2% | -3 | 98% (active) | inactive | inactive | inactive | inactive
16 | COc1ccc(NC(=O)CCNc2cc(C)nc(NCc3ccccc3C)n2)cc1 | 61% (active) | 7% | -1 | 94% (active) | inactive | inactive | inactive | inactive
17 | COC(=O)c1cccc(NC(=O)NCCNc2ccnc(Nc3ccc(F)cc3)n2)c1 | 5% | 10% | -6 | 93% (active) | inactive | inactive | inactive | inactive
18 | Oc1ccc2nc(Nc3ccccc3)nc(NCCc3ccccc3)c2c1 | 100% (active) | 20% | -6 | 100% (active) | inactive | inactive | inactive | inactive
19 | Nc1c(Cl)cc(C(O)CNCCCCCCOCCc2ccc(CO)s2)cc1Cl (stereo not given) | 71% (active) | 1% | -2 | 86% (active) | inactive | inactive | inactive | inactive
20 | O=C(Nc1ccc(Oc2ccccc2)cc1)N[C@@H](Cc1ccc(O)cc1)C(=O)NC1CCN(Cc2ccc(O)c([N+](=O)[O-])c2)C1 (stereo not given in full) | -3% | -3% | 2 | 101% (active) | inactive | inactive | inactive | inactive

Row | Structure (SMILES) | growth inhibition [1] | inhibition [2] | inhibition [3] [%] | growth inhibition [4] | outcome [5] | outcome [6] | outcome [7] | outcome [8]
21 | O=S(=O)(c1cccc(C(F)(F)F)c1)N1CCC(CO)(Cc2cccc(C(F)(F)F)c2)CC1 | 79% (active) | 3% | 0 | 100% (active) | inactive | inactive | inactive | inactive
22 | COCCn1c(Sc2ncnc3sccc23)nc2ccccc21 | 72% (active) | -8% | -6 | 95% (active) | inactive | inactive | inactive | inactive
23 | Cc1c(O)cccc1Nc1ccnc2ccc(C(F)(F)F)cc12 | 51% (active) | -15% | -2 | 96% (active) | inactive | inactive | inactive | inactive
24 | Cc1nc(-c2cccc(Nc3nccc(NCC(O)c4ccc(C(F)(F)F)cc4)n3)c2)cs1 (stereo not given) | 99% (active) | 33% | 4 | 100% (active) | inactive | inactive | inactive | inactive
25 | Cc1cc(C2CCN(CCCCNC(=O)c3ccc(NC(=O)c4ccc(Cl)cc4)cc3)CC2)c(C)cc1OCCN(C)C | 77% (active) | 18% | -1 | 100% (active) | inactive | inactive | inactive | inactive
26 | NC(N)=NN=Cc1cc([N+](=O)[O-])ccc1Sc1ccccc1CO | -1% | 25% | -2 | 84% (active) | inactive | inactive | inactive | inactive
27 | CC1CN(Cc2cccc(F)c2)CCN1c1ccc(NC(=O)c2cccs2)cc1 (stereo not given) | 96% (active) | -1% | -2 | 96% (active) | inactive | inactive | inactive | inactive
28 | O=C(Nc1ccc(Cn2ncc(N3CCCNCC3)c(Cl)c2=O)cc1)Nc1cccc(SC(F)(F)F)c1 | 33% | 12% | 4 | 92% (active) | inactive | inactive | inactive | inactive
29 | COc1ccc(C(C(=O)NC2CCN(C[C@H](O)c3ccnc4ccc(OC)cc34)CC2)N2CCc3ccccc3C2)cc1 (stereo not given in full) | 30% | 19% | -3 | 96% (active) | inactive | inactive | inactive | inactive
30 | CC(C)CCN1CCC(Oc2cccc(NC(=O)c3ccc(C(F)(F)F)cc3)c2)CC1 | 6% | 39% | -2 | 98% (active) | inactive | inactive | inactive | inactive
31 | CCc1nc(N)nc(N)c1-c1cccc(Cl)c1 | 1% | 60% (active) | 2 | 94% (active) | inactive | inactive | inactive | inactive
32 | COc1cc2nc(N3CCC(CNC(=O)c4ccc(-c5ccc(C(=O)N(C)C)cc5)cc4)CC3)nc(N)c2cc1OC | 89% (active) | 20% | 0 | 101% (active) | inactive | inactive | inactive | inactive
33 | c1ccc2[nH]c(CN(Cc3nc4ccccc4[nH]3)Cc3nc4ccccc4[nH]3)nc2c1 | 86% (active) | 39% | -2 | 81% (active) | inactive | inactive | inactive | inactive
34 | O=c1c(Br)ccccc1Br | 41% | 98% (active) | 0 | 94% (active) | inactive | inactive | inactive | inactive
35 | c1ccc2[nH]c(Nc3ccc(Nc4nc5ccccc5[nH]4)cc3)nc2c1 | 27% | -3% | 1 | 98% (active) | inactive | inactive | inactive | inactive
36 | O=S(=O)(c1cc(Cl)c(Cl)cc1Cl)N1CCCCC(c2ccc(C(F)(F)F)cc2)=N1 | 99% (active) | 9% | -1 | 98% (active) | inactive | inactive | inactive | inactive
37 | CC(C)CCNC(=O)[C@@H]1[C@H]2C(=O)N(C3CCCCC3)C(=O)[C@H]2[C@H]2C=C[C@@H]3C(c4ccc(C(C)(C)C)cc4)=NO[C@@H]3N21 | 48% | -4% | -2 | 96% (active) | inactive | inactive | inactive | inactive
38 | Cc1cc(-c2ccc(CNCCc3cccs3)cc2)ccc1S(=O)(=O)NCc1ccccc1 | -2% | 28% | 3 | 94% (active) | inactive | inactive | inactive | inactive
39 | CCCCOC(=O)NCCCC[C@H](NC(=O)OC(C)(C)C)C(=O)N[C@H](C(=O)OC(c1ccccc1)c1ccccc1)[C@H]1O[C@@H](n2ccc(=O)[nH]c2=O)[C@@H]2OC(C)(C)O[C@@H]21 | 65% (active) | 7% | 4 | 87% (active) | inactive | inactive | inactive | inactive
40 | Cc1cc(NS(=O)(=O)c2cccc(C(C)N3CCC(N4CCCC4)CC3)c2)ccc1C(C)C (stereo not given) | 53% (active) | 30% | -2 | 100% (active) | inactive | inactive | inactive | inactive
